Here are results for 82 molecules from ChEMBL document CHEMBL4888484, “Replenishing the malaria drug discovery pipeline: Screening and hit evaluation of the MMV Hit Generation Library 1 (HGL1) against asexual blood stage Plasmodium falciparum ,using a nano luciferase reporter read-out” (2022).

The whole screen tested about 150,000 compounds, of which about 540 (0.36%) showed an effect of 50% or more. Only a selection was taken, and strong results are over-represented in it overall.

The assay deals with Plasmodium falciparum. Nature of the assay: Primary screen in NF54 nanoGlo assay, in single point, at 2uM, 72h; a lower Z score goes with more inhibition. In kind it is functional, Erythrocyte. The following applies: timepoint 72 hour.
`Cc1c(C(c2c(C)n(C)n(-c3ccccc3)c2=O)c2c[nH]c3ccccc23)c(=O)n(-c2ccccc2)n1C`: the % Inhibition – broadly, the relative decrease from the control value, in per cent – is recorded as -6% and the Z score was found to be 0.93.
In the same order, the values of `COc1cccc(N2CCC(N3CCC4(CC3)CNC(=O)O4)CC2)c1` are -2% and 0.35.
As for `CCc1cc(C(=O)N2CCN(C/C=C/c3ccccc3)CC2)cc(=O)[nH]1`, the “% Inhibition” value is recorded as 0% and the Z score was 0.04.
For `COCCCCC(=O)N1CCC[C@H](N)[C@@H]1c1ccccc1OC` the same measures were 4% and -0.43.
For `CCc1cc(-c2cccc(C(=O)N3C[C@@H]4CC[C@H](C3)C(=O)N4)c2)nc(C)n1` the same measures were -4% and 0.67.
In the same order, the values of `Nc1ccc(F)cc1NC(=O)c1coc(-c2ccccc2)n1` are -10% and 1.7.
`Cc1ccccc1C(=O)N1[C@H](C(=O)NC2CC2)COC12CCN(C(=O)c1ccc(F)cc1)CC2`: the “% Inhibition” value is listed as -2% and the Z score is reported as 0.23.
With `CC1C(C(F)(F)F)OCCN1C(=O)NC1CCCC1Cc1ccccn1` (centres undefined), the “% Inhibition” value is listed as -4% and the Z score came out at 0.71.
For `COc1ccc(-c2n[nH]c3c2[C@@H](c2ccc(OCc4ccccc4F)cc2)CC(=O)O3)cc1` the same measures were -7% and 1.23.
In the same order, the values of `COc1nc(-c2cccc(C(=O)N3C[C@@H]4CC[C@H](C3)C(=O)N4)c2)ncc1F` are 68% and -12.2.
In the same order, the values of `Cc1cc(-c2cncc(CN3CCCCC3)c2)ccc1F` are 50% and -1.27.
For `CCCCN(C(=O)Nc1nc2ccccc2s1)C1CC1`, the “% Inhibition” value was determined as -5% and the Z score is given as 0.64.
For `N#Cc1nc2c(S(=O)(=O)c3ccccc3)c(N)n(Cc3ccc(Cl)cc3)c2nc1C#N` the same measures were -16% and 2.57.
For the molecule `CCCCN1C(=O)[C@](NS(=O)(=O)c2ccc(NC(C)=O)cc2)(C(F)(F)F)C(C(C)=O)=C1C`, the “% Inhibition” value was found to be -7% and the Z score is on record as 0.92.
Take `CN1CCCN(c2nc(C(F)(F)F)nc3cc4c(cc23)OCO4)CC1`: the “% Inhibition” value was -8% and the Z score was 1.28.
For `Cc1cc2c(=O)c(C(=O)c3ccncc3)cn(CC(=O)NC3CCCCC3)c2cc1F`, the “% Inhibition” value is reported as -1% and the Z score came to 0.12.
For `Nc1c(-c2nc3ccccc3[nH]2)c2nc3ccccc3nc2n1Cc1ccccc1F` the same measures were 78% and -5.76.
In the same order, the values of `CCC(=O)Nc1cc(NC(=O)N(CC)CC2CCOCC2)ccc1OC` are -8% and 1.44.
In the same order, the values of `Fc1cc(Cl)ccc1OC[C@@H]1CCCN2CCCC[C@H]12` are 17% and -2.29.
As for `C=CCN1C(=O)OC(C)(CCC=C(C)C)C1(C)O` (centres undefined), the “% Inhibition” value amounted to 76% and the Z score is listed as -1.64.
For `Cn1cncc1CCN1CCC[C@H](NC(=O)OC(C)(C)C)C1` the same measures were -12% and 1.84.
Take `Cc1cc(C(=O)Nc2nc(C)cs2)on1`: the “% Inhibition” value is -13% and the Z score was 2.13.
Regarding `CCNc1nc(C)cc(Nc2ccc(NC(=O)c3cc(C)ccc3C)cc2)n1`, the “% Inhibition” value is 97% and the Z score is reported as -9.09.
With `Cc1ccccc1NC(=O)CN1CCN(Cc2ccccc2)S1(=O)=O`, the “% Inhibition” value was found to be -18% and the Z score was found to be 1.6.
Take `CC1(C#N)CCN(Cc2cc(C(C)(C)C)[nH]n2)CC1`: the “% Inhibition” value is given as 4% and the Z score came to -0.56.
Regarding `COc1ccc(CCn2c(N)c(-c3nc4ccccc4s3)c3nc(C#N)c(C#N)nc32)cc1OC`, the “% Inhibition” value was -5% and the Z score turned out to be 0.86.
Take `CCn1c(-c2cc(NC(=O)c3ccncc3)[nH]n2)cc2ccc(OC)cc21`: the “% Inhibition” value is recorded as 34% and the Z score was determined as -3.83.
For `CCc1ccc(-c2cc(C(=O)Nc3ccc4nc(NS(C)(=O)=O)sc4c3)[nH]n2)cc1` the same measures were -13% and 1.27.
For `O=C(CCS(=O)(=O)c1ccccc1)N1CC[C@H](Oc2cc(C(F)(F)F)ccn2)C1` the same measures were -6% and 1.09.
For `O=C(CCc1ccc(Cl)c(C(F)(F)F)c1)N1CC[C@H](N2CCc3ccccc3C2)C1` the same measures were 50% and -7.74.
For `O=C(Nc1ccc2c(c1)OCCCO2)c1ccco1`, the “% Inhibition” value is listed as 29% and the Z score turned out to be -3.9.
On to `COc1ccc(-c2c(C(F)(F)F)n[nH]c2-c2ccc(OCc3ccccc3F)cc2O)cc1`, for which the “% Inhibition” value is reported as 79% and the Z score is recorded as -11.69.
`Cn1cccc1CN[C@H]1CCOc2ccc(F)cc21`: the “% Inhibition” value is on record as -10% and the Z score is 1.36.
For `c1ccc(-c2nc(CN3CCCCCCC3)cs2)cc1` the same measures were -10% and 1.49.
With `CN(C)c1noc(CN2CCc3c(F)cc(F)cc3C2)n1`, the “% Inhibition” value is 10% and the Z score worked out at -0.88.
For `Cc1ccc(NC(=O)Cc2nnc(-c3cnccn3)o2)c(Cl)c1` the same measures were -12% and 1.25.
In the case of `O=C(NC[C@H](O)c1cccnc1)c1ncoc1C1CC1`, the “% Inhibition” value was -7% and the Z score was 0.94.
For `C[C@@]1(C(=O)NCc2ccccc2)Cn2nc(-c3ccccc3)cc2C(=O)N1c1ccc2c(c1)OCCO2` the same measures were 52% and -8.25.
As for `O=C1Nc2ccc(F)cc2C12CCNC2c1ccc2c(c1)OCCO2` (centres undefined), the “% Inhibition” value amounted to 31% and the Z score is on record as -3.54.
Consider `Cc1nc(CC(=O)Nc2cc(C3CC3)nn2-c2ccccc2)cs1`, for which the “% Inhibition” value is 38% and the Z score is reported as -0.78.
In the same order, the values of `c1ccc(-c2nc(NC3CCCC3)c3oc(-c4ccccc4)nc3n2)cc1` are -7% and 0.89.
As to `Cc1ccc(-n2ncc3c(N)c4c(nc32)CCCC4=O)cc1`, the “% Inhibition” value is recorded as 12% and the Z score came out at -2.26.
For the molecule `COc1ccc(CNC/C=C/c2ccccc2)cc1`, the “% Inhibition” value is -20% and the Z score is listed as 2.3.
For the molecule `CC(C)(C)n1nc2nc(N3CCCC3)nc(-c3ccc(F)c(Cl)c3)c2c1N`, the “% Inhibition” value was -2% and the Z score is 0.26.
Consider `Cc1ccc([C@H](C)NC(=O)CCc2ccc3[nH]cnc3c2)cc1`, for which the “% Inhibition” value came out at -2% and the Z score is given as 0.33.
In the same order, the values of `CC(C)CCn1c(=O)c(-c2ccc3ccccc3n2)cc2ccccc21` are -1% and 0.07.
For `C=C1C(C)C2C(Cc3c[nH]c4ccccc34)NC(=O)C23C(=O)CC(O)C(O)CC(C)C/C=C/C3C1O` (centres undefined) the same measures were 67% and -7.59.
Turning to `COCCCNC(=O)c1cc(Br)ccc1Br`, the “% Inhibition” value turned out to be -3% and the Z score is given as 0.44.
For `CC1(C)OCc2cc(CNc3ccc4oc(=O)[nH]c4c3)ccc2O1` the same measures were 96% and -13.84.
In the case of `CCn1c(-c2cc(NC(=O)c3ccc4c(c3)OCO4)[nH]n2)cc2ccc(OC)cc21`, the “% Inhibition” value came out at 52% and the Z score is given as -0.45.
In the same order, the values of `O=C(Cc1ccc(N(Cc2cccc(F)c2)C(=O)C2CCCC2)cc1)NCCN1CCCC1` are 25% and -2.85.
In the same order, the values of `Fc1cc(Br)cnc1CN1CCC[C@H]1c1ncn[nH]1` are 19% and -2.4.
In the same order, the values of `Cc1ccc(OS(=O)(=O)c2ccc3c(c2)NC(=O)CO3)c(Br)c1` are -5% and 0.38.
On to `Cc1ccc(NS(=O)(=O)c2cc(-c3nc(C)c(C)s3)sc2C)c(C)c1`, for which the “% Inhibition” value is recorded as -5% and the Z score is 0.62.
In the same order, the values of `Cc1oc(-c2cccc(F)c2)[n+]([O-])c1C` are 5% and -0.64.
For `O=c1c2cc(F)ccc2c(Br)cn1CC1(CO)COC1` the same measures were 20% and -2.48.
For `COc1cccc(-c2nn(-c3nc(-c4ccccc4)cc(C(F)(F)F)n3)c(-c3cccc(OC)c3)c2Cl)c1`, the “% Inhibition” value was 38% and the Z score was -3.81.
In the case of `Cc1ccsc1CN(CCN1CCOCC1)[C@H]1CCCNC1`, the “% Inhibition” value was -5% and the Z score is 0.7.
With `Cc1ccccc1-n1c(=O)c2sccc2n(CC(=O)Nc2ccc(N(C)C)cc2)c1=O`, the “% Inhibition” value was 2% and the Z score was found to be -0.2.
In the same order, the values of `O=C(NCC1(c2ccccc2)CCCCCC1)N1CCO[C@@H](CO)C1` are -5% and 0.59.
In the same order, the values of `COc1ccc([C@@H]2N(c3ccc(Cl)cc3)OC(=O)N2c2ccccc2)cc1` are 1% and -0.09.
On to `C[C@@H](CNc1nc(-c2ccccc2)nc2nc(-c3ccc(Cl)cc3)oc12)N1CCOCC1`, for which the “% Inhibition” value was -17% and the Z score was determined as 2.25.
In the same order, the values of `FC(F)(F)c1ccc(-c2nc(CN(Cc3ccccc3)Cc3ccccc3)cs2)cc1` are 0% and 0.08.
Take `Cc1cc(N(C)C(=O)c2nccn3ccnc23)ccc1Br`: the “% Inhibition” value was 26% and the Z score is listed as -3.49.
As to `CC(C)CC[C@@H](CCN1CCCC1)c1ccc(OC(C)C)cc1`, the “% Inhibition” value is reported as 2% and the Z score came out at -0.36.
Take `COCC(=O)Nc1cc(C2CC2)nn1-c1nc(C)cc(=O)[nH]1`: the “% Inhibition” value is recorded as 4% and the Z score was -0.78.
For `Cn1cccc1CN(C(=O)c1cc2ccccc2[nH]1)C1CC1` the same measures were -5% and 1.
With `COc1ccc(C(=O)N[C@H]2CCN(c3cc(-c4ccc(Cl)cc4)n[nH]3)C2)c(C)c1`, the “% Inhibition” value is given as -20% and the Z score was 2.
Regarding `O=C(Nc1ccc(Cc2ccc(NC(=O)c3ccc(Br)cc3)c(O)c2)cc1O)c1ccc(Br)cc1`, the “% Inhibition” value amounted to 60% and the Z score is -1.
For `COc1ccccc1OCC(=O)Nc1cc(C)nn1-c1nc2c(c(=O)[nH]1)CCC2`, the “% Inhibition” value is listed as 1% and the Z score turned out to be -0.14.
As to `CC1CN(C(CNCc2cnn(C)c2)c2cccs2)CCO1` (centres undefined), the “% Inhibition” value is -9% and the Z score was 0.92.
For `CCOc1cccc(C(=O)N[C@H]2CCN(Cc3ccccn3)C[C@@H]2O)c1` the same measures were 2% and -0.4.
With `O=C(c1ccccc1)c1ccc(O)c(CN2CCCN(c3ccc(C(F)(F)F)cn3)CC2)c1O`, the “% Inhibition” value amounted to 84% and the Z score is listed as -8.75.
Regarding `O=C(Nc1cc(F)cc(F)c1)N1CC[C@H](Cc2ccncc2)C1`, the “% Inhibition” value is -5% and the Z score is given as 0.93.
As to `COc1ccc(C(=O)OCC(=O)Nc2cc(C3CC3)nn2-c2ccccc2)c(O)c1`, the “% Inhibition” value came to -7% and the Z score is reported as 1.34.
For `CC(C)CC[C@@H](CCNCCN(C)C)c1ccc(Cl)cc1` the same measures were 90% and -10.16.
`CCn1cc(CN2CCN3C(=O)N(c4ccccc4)C(=O)[C@@H]3C2)cn1`: the “% Inhibition” value was -2% and the Z score worked out at 0.24.
For `Cc1cc(C(=O)N2CCOC3(CCS(=O)(=O)CC3)C2)c(C)s1` the same measures were -13% and 1.28.
In the same order, the values of `CN1CCC(NCCOCc2ccc(Cl)cc2Cl)CC1` are 0% and 0.
In the same order, the values of `CCn1ccc(C(=O)N2CCCN(Cc3c(C)noc3C)CC2)n1` are -3% and 0.35.
With `CCn1cnc2c(N3CCC[C@H](c4ccncc4)C3)ncnc21`, the “% Inhibition” value is 76% and the Z score is listed as -10.16.
With `CN1CC[C@H](c2nc3cc(F)ccc3[nH]2)C1`, the “% Inhibition” value was -1% and the Z score was determined as 0.12.
